Each structure is given as a SMILES string. The campaign covered roughly 16,000 compounds. About 5,700 (36%) were called active. Another 24% or so got no clear call; they are omitted. Calls follow the shape of the dose curve; as a rule, active = well fitted curve in the direction sought with a large enough effect; inconclusive = small, poorly fitted or top-dose-only effect, or effect the other way; inactive = no such curve, though single readings can be large or run the other way. Some of the results follow. Numbered stars: 1 amine (or outer) side, 2 acyl side, 3 side chain; on linkers, the order of the positions; unused ones are H or OH. Bridge positions count the residues as written; N and C are the ends. Square brackets hold non-standard residues; d marks the D form. Peptide text beside a SMILES is read from it. I, II: the chains in the order shown. Actinocin(9to1) = Cc1c2oc3c(C)ccc(C(=O)[*:1])c3nc-2c(C(=O)[*:2])c(N)c1=O; aThr = C[C@H](O)[C@H](N)C(=O)O; NMeV = CN[C@H](C(=O)O)C(C)C; Sar = CNCC(=O)O
% is scaled to controls: 0 for no effect and ±100 for the full control effect.

The target in the assay is Cytochrome P450 1A2 (Homo sapiens) (UniProt P05177). Put plainly: Cytochrome panel assay with activity outcomes. To be noted: recombinant CYP, pro-luciferin dealkylation, luminescence, p450-cyp1a2; series mostly up to 57.1 µM; activity, negative = inhibition: at the top concentration.
Chain of Cytochrome P450 1A2 (Homo sapiens) (P05177 whole entry, looked up): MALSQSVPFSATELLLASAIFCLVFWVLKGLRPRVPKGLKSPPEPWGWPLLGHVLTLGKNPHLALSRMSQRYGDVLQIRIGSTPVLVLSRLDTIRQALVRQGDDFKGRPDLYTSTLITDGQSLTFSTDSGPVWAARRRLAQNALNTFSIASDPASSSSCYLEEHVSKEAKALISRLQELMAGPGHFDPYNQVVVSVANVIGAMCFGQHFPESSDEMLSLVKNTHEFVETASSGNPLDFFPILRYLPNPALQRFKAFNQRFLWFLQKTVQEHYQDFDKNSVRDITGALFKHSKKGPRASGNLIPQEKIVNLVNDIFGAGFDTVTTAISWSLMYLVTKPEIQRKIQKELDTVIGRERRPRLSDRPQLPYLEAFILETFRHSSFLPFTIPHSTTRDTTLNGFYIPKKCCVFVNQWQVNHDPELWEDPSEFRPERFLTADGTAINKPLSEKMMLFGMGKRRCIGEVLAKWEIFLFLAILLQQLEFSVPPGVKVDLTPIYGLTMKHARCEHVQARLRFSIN
As for `O=S(=O)(O)c1ccc(N=Nc2ccccc2)cc1`, the activity, negative = inhibition was -5.18% [at 11.4 µM] (inactive).
What is called AC50 is the concentration at which the activity in the assay is half-maximal. Take `COc1ccc2cc3cc(C(=O)NCc4ccccn4)oc3nc2c1`: the half-maximal activity concentration (AC50) was 1 µM (active).
With `CCOC(=O)C1=C(C)NC2(O)c3ccccc3C(=O)C12O` (stereo not given), the AC50 was 20 µM (active).
With `c1ccc(/C(=N/Nc2nc3ccccc3s2)c2ccccn2)cc1`, the AC50 is 3.16 µM (active).
Consider `Cc1nn2c(NCC(C)C)c3c(nc2c1-c1ccccc1)CCC3`, for which the AC50 was 2.82 µM (active).
Consider `COc1ccc(-n2ncc3c(NCC4CCCO4)ncnc32)cc1` (stereo not given), for which the AC50 is 14.1 µM (active).
With `COCCNc1ncncc1-c1c(C)noc1C`, the “activity, negative = inhibition” value is -12.6% (inactive).
In the case of `COC(=O)C/C=C\[C@@H](C)[C@@H](CO)NS(=O)(=O)c1ccc(C)cc1`, the activity, negative = inhibition was -0.334% [at 11.4 µM] (inactive).
Consider `Clc1ccc(Nc2ncn[nH]2)cc1`, for which the half-maximal activity concentration (AC50) is 4.47 µM (active).
`CC(C)Oc1ccc(N2CC(C(=O)OCC(=O)NCc3ccccc3)CC2=O)cc1` (stereo not given): the “activity, negative = inhibition” value was -6.35% (inactive).
Still for that read-out and setting: the result for `C=CCOc1ccc(CNC(C)(C)CO)cc1OC` reads 11.9% (inactive).
In the case of `O=C(O)/C=C\C(=O)Nc1ccccn1`, the “activity, negative = inhibition” value was -5.8% [at 11.4 µM] (inactive).
`Cc1ccc2[nH]c3c(c2c1)CN(C(=O)CN1c2ccc(F)cc2CCC1C)CC3` (stereo not given): the AC50 is 5.62 µM (active).
Regarding `COc1cc(=O)n2c(n1)SCCC2`, the “activity, negative = inhibition” value is -1.28% (inactive).
Consider `c1ncc(-c2ccc3c(c2)OCO3)c(NCCc2cnc[nH]2)n1`, for which the AC50 is 0.398 µM (active).
On to `Cc1ccc(Sc2c([N+](=O)[O-])ncn2C)cc1`, for which the “activity, negative = inhibition” value is -2.64% (inactive).
For `COC(=O)[C@@]1(Cc2ccc(F)cc2)[C@H]2c3cc(C(=O)N(C)C)n(Cc4ccc(C(F)(F)F)nc4)c3C[C@H]2CN1C(=O)c1ccccc1`, the “activity, negative = inhibition” value was -10.8% (inactive).
For the compound `C[C@](O)(c1ccccc1)c1nccc2ccccc12`, the activity, negative = inhibition was -17.4% [at 11.4 µM] (inactive).
With `C=C[C@]1(C)C[C@H](OC(=O)CO)[C@]2(C)C3C(=O)CC[C@]3(CC[C@H]2C)[C@H](C)[C@H]1O` (stereo not given in full), the activity, negative = inhibition is -21% [at 2.29 µM] (inactive).
With `CC12CCC(C(=O)Nc3cccc4ccccc34)(C1Br)C2(C)C` (stereo not given), the AC50 was 22.4 µM (active).
`Cc1ccc(-c2nc3c(=O)n(C)c4ccccc4c3o2)cc1`: the concentration at half-maximal activity (AC50) is 0.398 µM (active).
The same measure, in the same setting: to `O=C1CC(=Nc2ccccc2)NN1c1ccccc1` belongs 6.31 µM (active); to `COc1cccc(-c2ccc3ncnc(NCCNC(C)=O)c3c2)c1`, 3.16 µM (active).
For `CCC(C(=O)NC(C)(C)C)N(C(=O)Cn1nnc(-c2cccs2)n1)c1cnc2ccccc2c1` (stereo not given), the “activity, negative = inhibition” value is -18.4% (inactive).
On the same count and under the same terms, to `Cn1c(=O)c2[nH]c(/N=N\N3CCN(CCO)CC3)nc2n(C)c1=O` belongs -14.7% [at 2.29 µM] (inactive).
For `CCN(c1nc(N)c(C(=O)N=C(N)N)nc1Cl)C(C)C`, the AC50 is 2 µM (active).
For `COc1cccc(OCc2nnc(SCC(=O)NCc3ccco3)n2C)c1`, the “activity, negative = inhibition” value is -10.2% (inactive).
For the compound `CCSc1nc2c(c(=O)[nH]1)C(c1ccncc1)C(C(=O)OC(C)C)=C(C)N2` (stereo not given), the AC50 is 15.8 µM (active).
For the compound `Cc1c2oc3c(C)ccc(C(=O)N[C@@H]4C(=O)N[C@@H](C(C)C)C(=O)N5CCC[C@@H]5C(=O)N(C)CC(=O)N(C)[C@@H](C(C)C)C(=O)O[C@H]4C)c3nc-2c(C(=O)N[C@@H]2C(=O)N[C@@H](C(C)C)C(=O)N3CCC[C@@H]3C(=O)N(C)CC(=O)N(C)[C@@H](C(C)C)C(=O)O[C@H]2C)c(N)c1=O` (I: [aThr]V[dP][Sar][NMeV] / II: [aThr]V[dP][Sar][NMeV]; ester I:1-I:C, II:1-II:C; linker I:N-II:N via Actinocin(9to1)), the “activity, negative = inhibition” value is -34.7% (inactive).
On to `CCc1n[nH]c(=S)n1/N=C/c1ccc2c(c1)OCO2`, for which the AC50 is 2.24 µM (active).
As for `FC(F)(F)c1ccccc1-c1nc(Nc2ccncc2)c2ccccc2n1`, the AC50 is 10 µM (active).
Turning to `O=C(CSc1nc(-c2ccccc2)nc2ccccc12)Nc1nccs1`, the AC50 is 0.158 µM (active).
Regarding `CN(C)Cc1ccccc1-c1nc(N2CCOCC2)c2ccccc2n1`, the AC50 is 20 µM (active).
As for `CCC(=O)Nc1cc2c(cc1C(=O)c1ccccc1)OCCO2`, the AC50 is 25.1 µM (active).
The same measure, in the same setting: to `O=C(NC(=S)Nc1cccc(Cl)c1N1CCCCC1)c1cccs1` belongs 10 µM (active); to `NCCn1c(=O)c(CCc2ccccc2)nc2cncnc21`, 12.6 µM (active).
For `O=C(Nc1ccc2ccccc2c1)[C@H]1C[C@@H]1[C@H](NP(=O)(c1ccccc1)c1ccccc1)c1ccccc1`, the AC50 was 10 µM (active).
With `CC(C)Nc1nc(NC(C)(C)C)nc(Oc2ccc(=O)n(-c3ccccc3)n2)n1`, the “activity, negative = inhibition” value is -25.1% (inactive).
For the compound `O=C(c1cccc(F)c1)N1CCC2(CCCN(c3ccc(-c4ccccc4)cc3)C2)CC1`, the concentration at half-maximal activity (AC50) was 15.8 µM (active).
`COc1cccc(-c2nc(CS(=O)(=O)CC(=O)NCCCOC(C)C)c(C)o2)c1`: the “activity, negative = inhibition” value was -11.6% (inactive).
As for `CCOc1ccc(OCC)c(-c2c(=O)n(OCc3ccccc3C(=O)OC)c3ccccc3[n+]2[O-])c1`, the “activity, negative = inhibition” value was -26% (inactive).
As for `N=C(N)c1ccccc1`, the “activity, negative = inhibition” value is -7.52% (inactive).
For `CCC(CC)C(=O)Nc1cccc(C(=O)Nc2ccc(OC)cc2[N+](=O)[O-])c1`, the “activity, negative = inhibition” value is -2.86% (inactive).
Take `CCOC(=O)NNc1nncc2ccccc12`: the half-maximal activity concentration (AC50) is 5.01 µM (active).
As for `CC1=NN(c2ccccc2)C(=O)C1`, the AC50 is 12.6 µM (active).
As for `COc1cc(O)oc1C=Nc1ccc(Cl)cc1`, the AC50 was 2.24 µM (active).
As for `CN(C)c1ncc2nc(-c3ccc(F)cc3)c(=O)n(C)c2n1`, the AC50 was 1.58 µM (active).
Turning to `CCOC(=O)c1cnn(CCOC(=O)C(C)(C)C)c1NC(=O)C(C)(C)C`, the “activity, negative = inhibition” value was -8.6% (inactive).
With `CCC(=O)O[C@@]1(C(=O)CCl)[C@@H](C)C[C@@H]2[C@H]3CCC4=CC(=O)C=C[C@@]4(C)[C@]3(F)[C@@H](O)C[C@@]21C`, the “activity, negative = inhibition” value is -9.28% [at 25.6 µM] (inactive).
Take `Cc1ccc(-n2c3c(c(=O)[nH]c2=O)C(C(F)(F)F)(C(F)(F)F)NC(=O)N3)cc1`: the “activity, negative = inhibition” value was 1.93% (inactive).
In the case of `C[C@H](N)C(=O)O`, the “activity, negative = inhibition” value was -18.8% (inactive).
For `Cc1cccc(Nc2ccccc2C(=O)OCC(=O)NCc2ccco2)c1C`, the AC50 was 12.6 µM (active).
For `O=C(O)c1ccc(NS(=O)(=O)Cc2ccccc2)cc1`, the activity, negative = inhibition is -12.1% [at 11.4 µM] (inactive).
Consider `O=C(Nc1ccccc1C(=O)NCC1CCCO1)c1ccc(Cl)cc1Cl` (stereo not given), for which the AC50 was 8.91 µM (active).
In the case of `CCSc1nc2ccccc2n1C(=O)/C=C\c1ccc(OC)c(OC)c1`, the AC50 is 6.31 µM (active).

Values taken from PubChem BioAssay AID1851 (National Center for Advancing Translational Sciences (NCATS), 2009).
